CIT2 TOR yeast: modulators of CIT2-GFP expression in yeast, primary screen, S. cerevisiae, GFP fusion, multiplex flow cytometry, MLPCN library. S. cerevisiae CIT2-GFP strain, 3 h; 100 means same as DMSO wells. GFP response vs DMSO, % at 10 µM. hit rate 0.065% among 320,000. AID 2029, 2009;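 active means GFP response relative to DMSO above a set limit, near the screen mean plus 3 SD, cut at about 150% in these data; inconclusive means Fewer than 70 cells measured for a yeast strain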;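 further: ratio of well median GFP fluorescence to mean of DMSO wells on the plate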
JMJD2C inh: inhibitors of GASC-1 histone demethylase, primary screen, biochemical, fluorescence, DELFIA europium; hit rate 0.069% among 330,000; inhibition, % at 2.35 µM; GST-JMJD2C(1-420) H3K9me3 demethylation;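 active means more than half of a compound's replicate wells show inhibition beyond 50%, single wells judged on their own value; inconclusive means some, but no more than half, of replicates pass 50% inhibition; inactive means no replicate passes 50% inhibition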;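 further: signal counts dimethyl H3K9 product captured on neutravidin plate; 0% = median of DMSO wells and 100% = 0.3 times that DMSO median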
Target sequence (Q9H3R0 1-420 limits assumed): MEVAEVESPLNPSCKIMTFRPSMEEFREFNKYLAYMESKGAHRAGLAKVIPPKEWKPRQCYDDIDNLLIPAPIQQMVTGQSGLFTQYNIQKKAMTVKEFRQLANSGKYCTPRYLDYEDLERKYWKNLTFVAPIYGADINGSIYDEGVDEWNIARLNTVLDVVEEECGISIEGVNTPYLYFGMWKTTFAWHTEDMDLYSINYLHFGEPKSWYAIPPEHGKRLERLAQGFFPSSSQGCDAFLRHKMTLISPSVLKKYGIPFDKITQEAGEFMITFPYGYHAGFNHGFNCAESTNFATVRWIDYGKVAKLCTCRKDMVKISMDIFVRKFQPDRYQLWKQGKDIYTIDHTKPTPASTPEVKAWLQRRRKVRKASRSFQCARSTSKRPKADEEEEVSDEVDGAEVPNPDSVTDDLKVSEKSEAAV
MEP2-GFP yeast: modulators of MEP2-GFP levels in yeast, primary screen, S. cerevisiae, multiplex flow cytometry, MLPCN library; AID 2016, 2009; S. cerevisiae MEP2-GFP strain, 3 h; 100% = DMSO control level; GFP response vs DMSO, % at 10 µM; hit rate 0.51% among 330,000;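 active means GFP response versus DMSO above a set limit, roughly screen mean plus 3 SD, cut at about 180% in these data; inconclusive means fewer than 70 cells counted for a yeast strain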;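 further: median GFP fluorescence of the barcode-gated MEP2-GFP cells per well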
AGP1-GFP MLPCN: modulators of AGP1-GFP expression in yeast TOR pathway, primary screen, cell-based, multiplex flow cytometry, S. cerevisiae, MLPCN library; 3 h; GFP as percent of DMSO wells; GFP response vs DMSO, % at 10 µM; hit rate 0.02% among 320,000; AID 2066, 2009;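 active means GFP response relative to DMSO above a set limit, near screen average plus 3 SD, cut at about 150% in these data; inconclusive means fewer than 70 cells counted for the yeast strain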;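 further: median GFP channel fluorescence of the gated AGP1 strain per well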
LAP4-GFP MLPCN: modulators of LAP4-GFP expression in yeast, primary screen, S. cerevisiae, multiplex flow cytometry, MLPCN library; GFP response vs DMSO, % at 10 µM; hit rate 0.34% among 320,000; 3 h; median GFP as percent of DMSO wells;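 active means GFP response vs DMSO above a set limit, about the screen mean plus 3 SD, cut at about 150% in these data; inconclusive means under 70 cell events counted for the yeast strain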
RPL19A-GFP yeast: RPL19A-GFP expression modulators in yeast, primary screen, cell-based, S. cerevisiae, multiplex flow cytometry, MLPCN; S. cerevisiae RPL19A-GFP strain, 3 h; active compounds read low; hit rate 0.3% among 330,000; percent response vs DMSO, % at 10 µM;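 active means percent response vs DMSO below 50%; inconclusive means fewer than 70 events counted for the yeast strain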;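 further: median channel GFP fluorescence of the barcoded RPL19A-GFP strain; ratio of sample median GFP to plate DMSO average so 100% = DMSO; lower means less RPL19A-GFP as with rapamycin TOR inhibition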
The depositor's hits bear a star; ? = inconclusive; / = not tested or not shown; + = active, no number; ! = not active in a repeat; [ ] = remark or other dose. An excerpt weighted towards active compounds, which were near 0.97% of everything screened.

SMILES	CIT2 TOR yeast	JMJD2C inh	MEP2-GFP yeast	AGP1-GFP MLPCN	LAP4-GFP MLPCN	RPL19A-GFP yeast
CCc1cc(=O)oc2c(CNCc3ccc(OC)cc3OC)c(O)c(Cl)cc12	?	4.7	407.1*[may fluoresce violet]	17.1	90.4	69.0
CC1CC(=O)Nc2ccccc2N1S(=O)(=O)c1ccc(C(F)(F)F)cc1 (centres undefined)	162.4*[may fluoresce green]	-2.8	110.7	115.3	108.2	94.8
Cc1cc(Br)ccc1NC(=O)CN(C)C(=O)c1cc([N+](=O)[O-])ccc1N1CCOCC1	96.1	2.1	93.9	108.0	97.8	95.1
O=c1cc(C(F)(F)F)[nH]c2c(C(F)(F)F)cccc12	107.1	2.3	109.5	95.2	105.5	111.1
CCCCN(CC)CCNC(=O)c1cc2c(-c3ccccc3F)nn(C)c2s1	?	11.9	674.3*[may fluoresce violet]	18.2	71.3	36.7*[may fluoresce violet]
CCOC(=O)C(=CNNc1cccc(Cl)c1)C(=O)OCC	105.1	9.2	97.8	102.8	154.2*	98.1
Cc1cc(NC(=O)CCN2CCC(C)CC2)ccc1Br	100.5	33.4	102.5	85.6	97.0	102.4
COc1ccc(NC(=O)C2CC(=O)OC23CCCCC3)cc1 (centres undefined)	106.9	13.5	101.8	106.3	101.5	102.8
CC(=O)c1cccc([N+](=O)[O-])c1	93.0	13.8	97.0	98.3	98.7	95.4
CCCn1c(=N)c(C(=O)NCC2CCCO2)cc2c(=O)n3cccc(C)c3nc21 (centres undefined)	?	-40.3	?	?	?	?
CCOc1cc(/C=N/Nc2nc(C)cc(=O)[nH]2)ccc1O	149.9	2.3	186.9*	94.6	107.5	106.8
Cc1cccn2c(=O)c3cc(C#N)c(=NC(=O)c4ccco4)n(Cc4ccco4)c3nc12	?	7.9	134.9	18.6	103.5	80.2
N/C(=N\OC(=O)c1ccccc1Cl)c1ccccc1	97.2	2.4	97.2	81.1	100.2	94.9
Cc1oc2ccccc2c1-c1cn2c(n1)SCC2	?	0.5	?	?	94.9	11.4*[may fluoresce violet]
CCN(CC)c1ccc(/C=N/NC(=O)c2nnn(-c3nonc3N)c2-c2ccc(C)cc2)cc1	?	-0.2	193.2*[may fluoresce violet]	20.2	81.0	32.7*[may fluoresce violet]
CN(C)c1ccc(-n2cccc2/C=C/[N+](=O)[O-])cc1	89.7	0.0	98.7	96.4	154.8*	92.1
O=C(Nc1ccon1)c1ccc(S(=O)(=O)N2CCOCC2)cc1	95.7	-0.3	94.6	91.8	90.0	91.5
Cn1c(/C=C/c2ccc([N+](=O)[O-])o2)nc2ccccc2c1=O	179.8*[may fluoresce green]	11.7	247.9*[may fluoresce green]	90.5	/	125.5
CCOC(=O)C(=CNc1ccc(Cl)cn1)C(=O)OCC	91.4	-6.9	98.8	99.5	109.7	99.8
CCC(Sc1nc(N)c(NC(=O)c2ccc(Br)o2)c(=O)[nH]1)C(=O)O (centres undefined)	105.9	42.2	99.6	95.8	93.6	98.0
C/C(=N\NC(=O)c1ccc(Cl)c(Cl)c1)c1ccccn1	109.4	4.9	133.5	109.1	285.4*	136.7
C[C@H](CO)N1C[C@H](C)[C@@H](CN(C)Cc2ccc3c(c2)OCO3)Oc2ccc(NC(=O)Cn3cnnn3)cc2C1=O	/	60.5*	/	/	/	/
COc1cccc(C(=O)NCC(=O)N2CCC(C)CC2)c1	?	4.2	184.4*[may fluoresce violet]	21.9	95.1	45.3*[may fluoresce violet]
COc1ccc(/C=C/C(=O)C2CC2)cc1COc1c(C)cccc1C	?	-2.8	91.8	?	115.1	41.6*[may fluoresce violet]
Clc1ccc2ccc3cccnc3c2n1	99.8	5.8	98.5	98.9	87.6	104.1
SMILES	CIT2 TOR yeast	JMJD2C inh	MEP2-GFP yeast	AGP1-GFP MLPCN	LAP4-GFP MLPCN	RPL19A-GFP yeast
Cc1ccc(N/N=C/c2c(O)cc(C)oc2=O)cc1	132.0	5.2	99.8	81.2	94.3	104.8
CC(=O)Nc1ccc(S(=O)(=O)Nc2nc3ccccc3nc2Nc2ccc(O)c(C(=O)O)c2)cc1	101.3	-14.6	102.4	100.7	94.1	99.9
CC(C)c1ccc(C(C)NCCS(=O)(=O)c2ccc(Br)cc2)cc1 (centres undefined)	105.0	5.9	102.3	108.2	97.8	107.1
O=S(=O)(c1ccc(Cl)nc1)N1CCCc2ccccc21	?	8.6	206.7*[may fluoresce violet]	?	70.9	52.9
COC(=O)c1ccccc1-c1c2ccc(=N)cc-2oc2cc(N)ccc12	+[may fluoresce green]	-4.3	+[may fluoresce green]	666.5*[may fluoresce green]	+[may fluoresce green]	624.5
O=C(NC(=S)Nc1ccc2oc(=O)ccc2c1)c1cccc(F)c1	108.3	6.9	105.2	100.1	92.3	100.7
Cn1c(/C=C/c2ccccc2)nc2ccccc2c1=O	84.7	-5.7	93.8	84.0	91.1	96.9
FC(F)(F)c1ccc(NCCc2ccccc2)nc1	101.9	-3.9	109.3	93.1	95.7	104.2
Cc1ccc(C(=O)OCC(=O)Nc2ccccc2Sc2ccccc2)cc1C	103.9	0.2	175.9*	101.9	121.0	101.6
CC(=O)CC(c1ccccc1)c1c(O)c2ccccc2oc1=O (centres undefined)	?	-10.9	211.7*![may fluoresce violet]	?	98.8	40.4*![may fluoresce violet]
COc1ccc(CNCc2c(O)c(Cl)cc3c(C)c(C)c(=O)oc23)c(OC)c1	?	7.5	129.9	19.4	92.2	91.0
COc1ccccc1C(=O)N1c2ccccc2Sc2ccccc21	103.5	3.1	105.8	105.2	98.2	100.1
COc1ccc(-n2nnnc2SCC(=O)c2ccc(O)c(O)c2)cc1	?	-5.2	275.8*[may fluoresce violet]	?	?	12.3*[may fluoresce violet]
COCCCn1c(=O)c2ccccc2n(CC(=O)N2CCCc3ccccc32)c1=O	94.7	2.4	103.2	102.1	90.3	106.5
COc1ccc(Nc2nnc(SCC3CCCO3)s2)cc1 (centres undefined)	87.9	1.8	89.6	84.9	84.9	92.0
Cc1cccc(NC(=O)C2CCCN2C(=O)OCC(C)C)c1 (centres undefined)	?	-1.6	231.3*[may fluoresce violet]	24.1	95.0	58.3
Cc1cccc(NC(=O)C2CCCN2C(=O)OCC(C)C)c1C (centres undefined)	106.3	-7.2	103.7	107.0	100.2	101.4
CCc1ccccc1NC(=O)C1CCCN(c2nccc(C)n2)C1 (centres undefined)	?	5.5	?	?	62.0	25.1*[may fluoresce violet]

Bioassay records as filed in PubChem.
